# Screening data deposited in PubChem BioAssay by National Center for Advancing Translational Sciences (NCATS).
# This is one part of a sample in which hits are shown more often than they occur.
# TDP-43 rescue = qHTS of TDP-43 Inhibitors: NCGC Sytravon Library Screen. Potency, µM (top dose mostly 46.1 µM), actives largely listed as activators. yeast TDP-43 toxicity rescue, BacTiter-Glo growth, 24 h. 0.45% of 45,000 active. AID 1347073, 2019; active = well fitted activation curve with a large enough effect; also: 0% is about no effect; nearly all actives have a fitted effect of over 55% in size
#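 TDP-43-expressing yeast, pregrown in raffinose, seeded at OD600 0.02 in galactose medium with compound for 24 hr at 30 deg C. Growth read by BacTiter-Glo luminescence, so rescue of toxicity appears as activation.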
# Numbers without * were called inactive; i = inactive. Potency is read from the fitted curve at half-maximal effect.
SMILES,TDP-43 rescue
NC(=O)c1cccc(-c2coc3c(C(=O)NC4CCCCC4)cccc23)c1,i
CC(=O)OC[C@H]1COc2ccc3ccccc3c2[C@H]1N(C)C(C)=O,i
O=C(Nc1ccc(C(F)(F)F)cc1)C(Cc1ccccc1)n1cccc1 (stereo unspecified),i
C(=N\n1cnnc1)/c1ccc(-c2ccccc2)cc1,11µM*
CCc1ccc(N(CC(=O)NCCc2ccccc2)C(=O)CCC(=O)Nc2ccccn2)cc1,i
CNc1cncc(-c2ccc(OC)c(OC)c2)n1,11µM*
COc1ccc(N2CCN(C(=S)NC(=O)c3cccs3)CC2)c([N+](=O)[O-])c1,28µM*
COc1ccc(C(=O)NC(=S)NNC(=O)c2c(-c3ccccc3)noc2C)cc1OC,13µM*
O=C(COC(=O)c1ccccc1Br)NC1CCCC1,i
COc1cc(/C=C/C(=O)OC(C)C(=O)Nc2ccc(Cl)cn2)ccc1OC(F)F (stereo unspecified),i
Cc1cc(NCc2ccc(Cl)cc2)n2cnnc2n1,i
CCOC(=O)C1CCN(C(=O)/C=C/c2cccs2)CC1,i
O=C(C1CCCN(S(=O)(=O)c2cc(Cl)ccc2Cl)C1)N1CCCC1 (stereo unspecified),14µM*
O/N=C/c1ccc(OCc2ccccc2)c(Cl)c1,10µM*
CCCCN(C)S(=O)(=O)c1cc2c(cc1Br)CCN2C(=O)C1CC1,i
CCOc1ccc(S(=O)(=O)N2CCC(C(=O)NC3CC3)CC2)cc1C,i
O=C(Cc1c(F)cccc1Cl)OCN1C(=O)c2ccccc2C1=O,i
CCNC(=O)C1CCCN(C(=O)Cc2ccc3ccccc3c2)CC1 (stereo unspecified),i
CCCN(C(=O)c1ccc2c(=O)n3c(nc2c1)CCCCC3)c1cccc(Cl)c1,i
Cc1cccc(C)c1OCCOC(=O)c1n[nH]c2ccccc12,14µM*
O=C(Cc1ccccc1)NNC(=S)NC(=O)c1cccnc1,i
CCCc1nnc(NC(=O)C2CCN(C(=O)c3ccco3)CC2)s1,i
CCCS(=O)(=O)NC(=O)C1(C)CCCN(C(=O)C2(c3ccc(Cl)cc3)CCCC2)C1 (stereo unspecified),i
CC1(C(=O)Nc2cccc(NS(C)(=O)=O)c2)Cc2c(-c3cccc(C(N)=O)c3)ccnc2O1 (stereo unspecified),i
O=C(COC(=O)c1n[nH]c2ccccc12)Nc1ccccc1F,i
SMILES,TDP-43 rescue
COc1cc(NC(=O)c2ccc(-c3c(C)noc3C)c3ccoc23)cc(OC)c1OC,i
Cc1ccccc1OCC(=O)OCn1nnc2ccccc2c1=O,i
CCc1ccc(/C=N\n2cnnc2)cc1,i
CC1CN(C(=O)CS(=O)(=O)Cc2ccccc2)CC(C)O1 (stereo unspecified),i
Cc1ccc(-n2cccn2)c(CN2CCCC(C(=O)c3ccc4c(c3)OCO4)C2)c1 (stereo unspecified),i
Fc1ccc(-n2c(-c3ccco3)nc3nc4ccccc4nc32)cc1,i
Cc1ccc(-n2c(C)cc(/C=N/NC(N)=S)c2C)cc1,14µM*
O=C(Nc1cccc(S(=O)(=O)Nc2ccc(Cl)cc2)c1)c1cc2c(s1)CCCC2,i
COc1ccccc1C(=O)Nc1cccc(NC(=O)c2ccccc2C)c1,14µM*
O=C(NNC(=S)NC(=O)c1ccc(F)cc1)c1cccnc1,i
O=C(O)c1ccc(NC(=S)NC(=O)c2ccc(-c3ccccc3)cc2)cc1,13µM*
Cc1ccc(OC(C)C(=O)Nc2ccc(Cl)cn2)c([N+](=O)[O-])n1 (stereo unspecified),i
COc1ccc(-n2nc(C(=O)NCC(=O)N3CCN(Cc4ccccc4)CC3)c3ccccc3c2=O)cc1OC,i
S=C(NCc1ccccc1)NCc1ccc(CNC(=S)NCc2ccccc2)cc1,i
Cc1ccccc1-c1cc2nc(NCCCN(C)C)n(C)c(=O)c2s1,i
O=C(COC(=O)CNC(=O)c1ccccc1)NC1CCCCC1,i
N#C/C(=C\c1ccc(N2CCOCC2)o1)C(=O)Nc1ccc(O)cc1,i
CC(=O)c1ccc(C(=O)N2CCc3c([nH]c4ccccc34)C2c2cccc(C)n2)s1 (stereo unspecified),13µM*
CCOc1ccc(NC(=O)CN2C(=O)C(c3ccccc3)=NC23CCCCCC3)cc1,i
CC(C)CCNC(=O)CCn1c(=S)oc2ccccc21,i
COc1ccc(-c2noc(CN(C(=O)C(C)Oc3ccc(C)cc3)C(C)C)n2)cc1 (stereo unspecified),20µM*
CCCS(=O)(=O)NC(=O)C1(C)CCCN(C(=O)c2cc(-c3cccs3)oc2C)C1 (stereo unspecified),i
CCCc1nnc2c(N(C)S(=O)(=O)c3ccc(C)cc3)nc3ccccc3n12,i
O=C(O)CC/C(=N/NC(=O)CNC(=O)c1ccc2c(c1)OCCO2)c1ccccc1,i
CC(=O)Nc1ccc(NC(=O)C2Cc3c(-c4cccc(C(C)=O)c4)ccnc3O2)cc1 (stereo unspecified),i
SMILES,TDP-43 rescue
Cc1ccc(C(=O)/C=C/NCc2ccc(F)cc2)cc1,i
CCN(Cc1ccccc1)C(=O)COC(=O)c1n[nH]c2ccccc12,i
CN(CC1COc2ccccc2O1)C(=O)CSc1nncs1 (stereo unspecified),i
CC(C)(C)c1n[nH]c(=S)n(/N=C/c2cccs2)c1=O,i
O=C(Cc1ccccc1F)NCC(=O)Nc1ccccc1Br,i
CCCCCOc1ccc(/C=C/c2c([N+](=O)[O-])c(=O)n(C)c(=O)n2C)cc1,i
C=C(C)C(=O)Nc1ccc2c(c1)OCCOCCOCCO2,i
O=S(=O)(c1cccc(-c2nnc(SCc3ccc(Cl)cc3)o2)c1)N1CCCCC1,i
Cc1ccc(F)c(S(=O)(=O)NC(=O)C2(C)CCN2C(=O)CC2CCCCC2)c1 (stereo unspecified),i
Cc1cccc(C2c3[nH]c4ccccc4c3CCN2Cc2ccc(C)s2)n1 (stereo unspecified),i
CCOc1ccccc1N(CC(=O)NC1CCCCC1)S(=O)(=O)c1ccc(C)cc1,i
COc1cccc(NC(=O)c2cccc(C)c2[N+](=O)[O-])c1,i
COc1ccc(CNC(=O)c2sc3nc4n(c(=O)c3c2C)CCCC4)cc1,i
CCc1ccc2c(c1)C(c1ccc([N+](=O)[O-])cc1)=NNC(c1ccc(C)cc1)=N2,i
COCCn1cnc2c1c(=O)n(CC(=O)OCC(=O)NCC(F)(F)F)c(=O)n2Cc1ccccc1,i
CCS(=O)(=O)Nc1ccc(-c2cn3ccsc3n2)cc1,i
COc1cccc2c1O/C(=N\O)C(C(=O)Nc1cccc(C)c1C)C2 (stereo unspecified),i
Clc1cccc(N2CCN(c3c4c(nc5nncn35)CCC4)CC2)c1,i
COc1ccc(-c2csc3ncnc(N4CCN(c5ccccc5OC)CC4)c23)cc1,14µM*
Cc1ccccc1S(=O)Cc1ccc(C(=O)N2CCN(c3cccc(C)c3C)CC2)o1 (stereo unspecified),20µM*
